Results taken from PubChem BioAssay AID1159580 (chemical genetic matrix, 2015).
The campaign covered roughly 5,500 compounds. About 2,000 (36%) were called active. About 18% were inconclusive and are not listed. Cut-off read from the data, not from the text of the source: active = normalized growth mostly below about 0.91 (no sharp cut-off); inconclusive = no clear call, values can overlap the other calls; inactive = mostly above about 0.92. The list shows a part of the results.

Assay: chemical genetic growth profiling, strain panel (AID 1159580);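 note: tested at 20 µM; growth read once vehicle control cultures reached saturation at 30 °C; 1 = growth at the plate median or of vehicle wells; lower values mean less growth of the strain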
Settings: S. cerevisiae deletion strains, growth OD

Measured: normalized growth

COC(=O)CCCOc1ccc(Cl)cc1Cl
inactive: locus YAL013W, strain DEP1, hits give low values 0.986 | locus YAL021C, strain ccr4, hits give low values 0.988 | locus YAL026C, strain drs2, hits give low values 0.966 | locus YAL030W, strain snc1, hits give low values 0.968 | locus YBL061C, strain skt5, hits give low values 0.952 | locus YBR009C, strain hhf1, hits give low values 0.955 | locus YBR021W, strain FUR4, hits give low values 0.931 | locus YBR023C, strain chs3, hits give low values 0.96 | locus YBR171W, strain sec66, hits give low values 0.916 | locus YBR229C, strain ROT2, hits give low values 0.993 | locus YBR231C, strain swc5, hits give low values 0.964 | locus YBR279W, strain paf1, hits give low values 0.961 | locus YCL011C, strain gbp2, hits give low values 0.967 | locus YCL016C, strain dcc1, hits give low values 0.959 | locus YCL029C, strain bik1, hits give low values 1 | locus YCL061C, strain MRC1, hits give low values 0.953 | locus YCL069W, strain vba3, hits give low values 0.962 | locus YCR088W, strain abp1, hits give low values 0.955 | locus YDL005C, strain med2, hits give low values 0.958 | locus YDL035C, strain GPR1, hits give low values 1 | locus YDL040C, strain nat1, hits give low values 0.954 | locus YDL074C, strain BRE1, hits give low values 0.999 | locus YDL101C, strain DUN1, hits give low values 1.02 | locus YDL134C, strain PPH21, hits give low values 0.998 | locus YDL185W, strain tfp1, hits give low values 0.988 | locus YDL192W, strain arf1, hits give low values 0.996 | locus YDR001C, strain nth1, hits give low values 0.967 | locus YDR069C, strain doa4, hits give low values 0.967 | locus YDR101C, strain arx1, hits give low values 0.987 | locus YDR137W, strain rgp1, hits give low values 0.899 | locus YDR150W, strain NUM1, hits give low values 0.989 | locus YDR159W, strain sac3, hits give low values 0.956 | locus YDR162C, strain NBP2, hits give low values 0.991 | locus YDR195W, strain ref2 0.972 | locus YDR297W, strain sur2, hits give low values 0.961 | locus YDR318W, strain mcm21, hits give low values 0.993 | locus YDR334W, strain swr1, hits give low values 0.974 | locus YDR335W, strain msn5, hits give low values 0.968 | locus YDR388W, hits give low values 0.992 | locus YDR392W, strain spt3, hits give low values 0.902 | locus YDR502C, strain sam2, hits give low values 0.995 | locus YEL003W, strain gim4, hits give low values 0.966 | locus YEL037C, strain rad23, hits give low values 0.968 | locus YEL061C, strain CIN8 (second series), hits give low values 0.961 | locus YEL061C, strain CIN8, hits give low values 0.985 | locus YER015W, strain faa2, hits give low values 0.959 | locus YER016W, strain bim1, hits give low values 0.964 | locus YER110C, hits give low values 0.995 | locus YER111C, strain swi4, hits give low values 0.956 | locus YER155C, strain BEM2 (second series), hits give low values 0.922 | locus YER155C, strain BEM2, hits give low values 0.984 | locus YER167W, strain BCK2, hits give low values 1 | locus YFR010W, strain ubp6, hits give low values 0.974 | locus YGL078C, strain dbp3, hits give low values 0.983 | locus YGL086W, strain mad1, hits give low values 0.991 | locus YGL167C, strain pmr1, hits give low values 0.953 | locus YGL173C, strain kem1, hits give low values 0.948 | locus YGL227W, strain vid30, hits give low values 0.95 | locus YGL240W, strain doc1, hits give low values 0.949 | locus YGL248W, strain PDE1, hits give low values 1 | locus YGL253W, strain hxk2, hits give low values 0.965 | locus YGR078C, strain PAC10, hits give low values 0.991 | locus YGR135W, strain pre9, hits give low values 0.994 | locus YGR229C, strain SMI1, hits give low values 0.994 | locus YGR252W, strain gcn5, hits give low values 0.977 | locus YHR013C, strain ard1, hits give low values 0.958 | locus YHR027C, strain rpn1, hits give low values 0.975 | locus YHR030C, strain SLT2, hits give low values 0.994 | locus YHR079C, strain IRE1 (second series), hits give low values 1 | locus YHR094C, strain hxt1, hits give low values 0.985 | locus YHR129C, strain ARP1, hits give low values 0.994 | locus YHR142W, strain chs7, hits give low values 0.965 | locus YHR200W, strain rpn10, hits give low values 0.996 | locus YIL066C, strain RNR3, hits give low values 0.993 | locus YIL073C, strain SPO22, hits give low values 1.07 | locus YIL125W, strain kgd1, hits give low values 0.983 | locus YIR030C, strain dcg1, hits give low values 0.994 | locus YJL092W, strain hpr5, hits give low values 0.957 | locus YJL095W, strain BCK1 (second series), hits give low values 0.955 | locus YJL095W, strain BCK1, hits give low values 0.942 | locus YJL115W, strain asf1, hits give low values 0.967 | locus YJL129C, strain trk1, hits give low values 0.931 | locus YJL134W, strain LCB3, hits give low values 0.995 | locus YJL154C, strain vps35, hits give low values 0.971 | locus YJL164C, strain tpk1, hits give low values 0.964 | locus YJL166W, strain qcr8, hits give low values 0.955 | locus YJL168C, strain set2, hits give low values 1.01 | locus YJL187C, strain SWE1 (second series), hits give low values 1 | locus YJL187C, strain SWE1, hits give low values 0.973
